Source: the supplement of paper PMC6089552
Screen size: about 3,200 compounds; about 300 (9.4%) showed activity. Only a selection was taken, and actives are over-represented in it overall.

Tested on: A673/TR/shEF
Assay: cell viability (LOESS-normalised, relative to median of negative controls) (log2 ratio); higher = more viable cells (less compound effect), active = hit call of the paper (over 3 MAD below the median)
Settings: treatment time: 72 h
Outline: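 A673/TR/shEF Ewing sarcoma cells (1,500 per well, 384-well plates) were grown with or without doxycycline to induce EWS-FLI1 shRNA knockdown, starting 24 h before compounds. Library compounds at two or more concentrations, with DMSO controls, were added for three days. Cell viability was read by CellTiter-Glo luminescence on an Envision reader, then LOESS-corrected per plate, divided by the median of negative controls and log2-transformed. Hits were wells at least three median absolute deviations from the median of all screened wells.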

[1] = 0.25 µM, library screen: screen2, EWS-FLI1 expression: high (no doxycycline)
[2] = 0.25 µM, library screen: screen2, EWS-FLI1 expression: low (doxycycline-induced shRNA knockdown)
[3] = 2.5 µM, library screen: screen2, EWS-FLI1 expression: high (no doxycycline)
[4] = 2.5 µM, library screen: screen2, EWS-FLI1 expression: low (doxycycline-induced shRNA knockdown)
[5] = 0.25 µM, library screen: screen1, EWS-FLI1 expression: high (no doxycycline)
[6] = 0.25 µM, library screen: screen1, EWS-FLI1 expression: low (doxycycline-induced shRNA knockdown)
[7] = 2.5 µM, library screen: screen1, EWS-FLI1 expression: high (no doxycycline)
[8] = 2.5 µM, library screen: screen1, EWS-FLI1 expression: low (doxycycline-induced shRNA knockdown)

Measured: cell viability (log2)

N[C@@H](Cn1ccc(=O)[nH]c1=O)C(=O)O
inactive: [1] 0.256 | [2] -0.00427 | [3] 0.176 | [4] 0.041

CNC(=O)O/N=C/C(C)(C)SC
inactive: [5] 0.0387 | [6] 0.0491 | [7] 0.106 | [8] 0.0724

C[C@@H]1OC(=O)[C@H]2C[C@H]3CCCC[C@@H]3[C@@H](/C=C/[C@@H]3CCC[C@@H](C)N3C)[C@@H]12
inactive: [1] 0.0803 | [2] 0.0731 | [3] 0.143 | [4] 0.0419

c1cncc(C2CCCCN2)c1 (stereo unspecified)
inactive: [5] 0.0408 | [6] -0.0074 | [7] 0.145 | [8] 0.0957

CC(C)=CCC[C@]1(C)C=Cc2c(O)c3c(c(CC=C(C)C)c2O1)O[C@]12C(=C[C@@H]4C[C@H]1C(C)(C)O[C@@]2(C/C=C(/C)C(=O)O)C4=O)C3=O
active: [7] -1.16
inactive: [5] -0.0514 | [6] 0.129 | [8] -0.0142

COC(=O)/C(C)=C\CC12OC(C)(C)C3CC(C=C4C(=O)c5c(OC)c6c(c(CC=C(C)C)c5OC431)OC(C)(CCC=C(C)C)C=C6)C2=O (stereo unspecified)
inactive: [5] 0.0497 | [6] 0.135
active: [7] -4.2 | [8] -3.74

CC(C)=CCCC1(C)C=Cc2c(O)c3c(c(CC=C(C)C)c2O1)OC12C(=CC4CC1C(C)(C)OC2(CC=C(C)C(=O)O)C4O)C3=O (stereo unspecified)
active: [7] -0.137
0.307: [8]
inactive: [5] 0.1 | [6] 0.0956

CC(=O)Oc1c2c(c(CC=C(C)C)c3c1C(=O)C1=C[C@@H]4CC5C(C)(C)OC(C/C=C(\C)C(=O)O)(C4=O)[C@@]15O3)OC(C)(CCC=C(C)C)C=C2 (stereo partly specified)
inactive: [5] 0.0664 | [6] 0.0597 | [7] -0.0173 | [8] 0.269

CC(C)=CCCC1(C)C=Cc2c(O)c3c(c(CC=C(C)C)c2O1)OC12C(CC4CC1C(C)(C)OC2(C/C=C(/C)C(=O)O)C4O)C3=O (stereo unspecified)
inactive: [5] 0.0661 | [6] 0.00238 | [7] 0.127 | [8] 0.0888

COc1cccc(CN2CCN(Cc3ccccc3OC)CC2)c1
inactive: [5] 0.108 | [6] 0.0202 | [7] 0.149 | [8] -0.0141

COc1cc2c(cc1-c1cc3cc4ccoc4cc3oc1=O)OCO2
inactive: [5] 0.0215 | [6] -0.011 | [7] 0.0285 | [8] 0.107

CN1[C@H]2CC(OC(=O)C(CO)c3ccccc3)C[C@H]1[C@H]1O[C@H]12 (stereo partly specified)
inactive: 0.103 µM, library screen: screen3, EWS-FLI1 expression: high (no doxycycline) 0.0178 | 0.103 µM, library screen: screen3, EWS-FLI1 expression: low (doxycycline-induced shRNA knockdown) 0.0286 | [5] 0.0614 | [6] 0.0379 | [1] 0.0402 | [2] 0.0538 | 0.308 µM, library screen: screen3, EWS-FLI1 expression: high (no doxycycline) 0.0468 | 0.308 µM, library screen: screen3, EWS-FLI1 expression: low (doxycycline-induced shRNA knockdown) 0.0486 | 0.926 µM, library screen: screen3, EWS-FLI1 expression: high (no doxycycline) 0.057 | 0.926 µM, library screen: screen3, EWS-FLI1 expression: low (doxycycline-induced shRNA knockdown) 0.0457 | [7] 0.101 | [8] 0.113 | [3] 0.0967 | [4] 0.105 | 2.8 µM, library screen: screen3, EWS-FLI1 expression: high (no doxycycline) 0.00477 | 2.8 µM, library screen: screen3, EWS-FLI1 expression: low (doxycycline-induced shRNA knockdown) 0.0597 | 8.3 µM, library screen: screen3, EWS-FLI1 expression: high (no doxycycline) 0.0173 | 8.3 µM, library screen: screen3, EWS-FLI1 expression: low (doxycycline-induced shRNA knockdown) 0.0298 | 25 µM, library screen: screen3, EWS-FLI1 expression: high (no doxycycline) -0.0119 | 25 µM, library screen: screen3, EWS-FLI1 expression: low (doxycycline-induced shRNA knockdown) 0.114

CCNc1nc(Cl)nc(NCC)n1
inactive: [5] 0.0934 | [6] -0.0122 | [7] 0.0949 | [8] 0.0079

c1ccc2c(c1)sc1ccccc12
inactive: [5] 0.0739 | [6] 0.0613 | [7] 0.158 | [8] 0.198

CCOP(=S)(OCC)SCSP(=S)(OCC)OCC
inactive: [5] 0.0176 | [6] 0.0157 | [7] 0.0447 | [8] 0.0694
